Test results taken from the supplement of paper PMC3334620.
Whole data set: some 33,000 sequences, median “E-score (-0.5 to 0.5)” near -0.032, cut for the highest 2% near 0.36. The sample as a whole holds a higher share of the highest values than the screen did.

The sequences below were run against T1, Sko1 (UniProt Q02100) (assay: PBM E-score (8-mer binding enrichment) (E-score (-0.5 to 0.5)); higher = stronger / more preferred TF binding). Conditions: protein concentration: 200 nM; construct: GST-full length.
T1 sequence: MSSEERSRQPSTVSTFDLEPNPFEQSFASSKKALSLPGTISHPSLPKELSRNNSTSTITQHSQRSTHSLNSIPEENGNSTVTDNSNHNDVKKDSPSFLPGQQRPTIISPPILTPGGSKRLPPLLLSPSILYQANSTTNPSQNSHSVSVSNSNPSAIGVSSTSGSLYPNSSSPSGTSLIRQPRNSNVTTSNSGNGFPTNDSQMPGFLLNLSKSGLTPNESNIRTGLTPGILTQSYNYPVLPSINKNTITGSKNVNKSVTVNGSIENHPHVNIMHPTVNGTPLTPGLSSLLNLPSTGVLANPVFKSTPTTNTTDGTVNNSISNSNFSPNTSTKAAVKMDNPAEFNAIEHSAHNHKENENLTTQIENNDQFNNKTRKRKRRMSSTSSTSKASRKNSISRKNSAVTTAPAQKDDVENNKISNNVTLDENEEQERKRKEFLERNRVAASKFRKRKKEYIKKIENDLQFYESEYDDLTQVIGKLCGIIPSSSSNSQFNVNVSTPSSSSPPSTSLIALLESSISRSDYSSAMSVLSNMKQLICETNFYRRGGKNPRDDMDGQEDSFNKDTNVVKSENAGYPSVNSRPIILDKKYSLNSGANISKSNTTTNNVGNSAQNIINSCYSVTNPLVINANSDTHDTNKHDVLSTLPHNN
Procedure: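 Universal 'all 10-mer' protein binding microarrays (Agilent AMADID 015681) probed with GST-tagged S. cerevisiae TFs (full-length or DBD) made by in vitro transcription/translation (PURExpress), about 100-200 nM. Bound TF was detected with fluorescent anti-GST. Each ungapped 8-mer (which stands for itself and its reverse complement) is scored by the PBM enrichment score (E-score), a modified Wilcoxon-Mann-Whitney statistic from -0.5 to +0.5, computed with the Universal PBM Analysis Suite. Scale: above 0.35 generally sequence-specific binding.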

Sequence	PBM E-score
ATCGAAGG	0.0197
GAAGTTGC	-0.0684
AAGCTACG	0.251
AAATTGAG	-0.0473
ACACGTTA	0.318
CCGCTGAG	-0.29
GGTAACCA	-0.101
ACTAGACT	-0.176
CTTGCGGA	-0.261
AATCATAC	0.253
AGTGACTC	-0.0159
AAACAAGG	-0.131
GTACATCA	0.366
ACGTCCTC	0.206
CATTTACC	0.129
CAGAAGAA	0.0487
CCACTCAG	-0.212
GTTCGTGA	-0.0757
CAATTCAC	0.049
ATTACGTC	0.492
TAACATCA	0.367
AAACGTAC	0.37
AAGTATGG	0.023
GGTACGGA	-0.174
CCAAGCGC	-0.147

Sequence	PBM E-score
CGTAATAG	0.435
ACGTGGGC	0.347
AGACGTAT	0.441
TACGCGTA	0.387
TCCGTAAA	-0.0256
ACGTACGA	0.414
AAGCACGA	0.0735
CGAGTATA	-0.0254
ACGTAAAA	0.463
ATACGCAT	0.375
GTACATAA	0.306
GTCGATCA	-0.0654
AGAATGAG	0.0649
CATACGAA	0.308
AGTTGGTG	-0.0352
CACGTGAC	0.387
AATTACGG	0.26
ATCAAGTA	0.0281
CCCGGGTC	-0.204
CTACGAAG	-0.0419
ACGCCCAG	-0.0834
ATACGAAT	0.286
CAGGCTCC	-0.335
ACGAGACG	0.126
ACGACGAA	0.25

Sequence	PBM E-score
TCGTACAA	0.206
CTTACTTA	0.0934
CGTACGCC	0.218
CGATCGCG	0.0985
CTGTCGGC	-0.148
AGACGTTG	0.111
AGGCCGCC	-0.182
AACTCTAT	-0.186
CCTGACGC	0.0655
ATGCGCCA	-0.00554
AATTTAGC	0.187
GCCGTAGC	-0.328
AATGACCA	0.0136
CTTGCGTC	0.27
AACAGAGG	-0.205
AATTGCGT	0.448
ATATGCCA	-0.0891
AGATGACG	0.476
CTCGCAAG	0.0771
CTACGGAG	-0.193
GCAGTCAC	-0.0169
CCCTGGAC	-0.188
ACGTCGTC	0.387
TACGTCTA	0.421
ACCGTATG	0.105

Sequence	PBM E-score
CGATCTAA	0.0385
ACGCTCAA	0.0466
AATACCGG	0.00982
ACGTAACT	0.459
AATGACCG	0.0453
TCTCGTCA	0.365
AGAGAGGC	-0.353
CAAGTATG	0.0253
ACTAGTGC	-0.13
AGTACGTG	0.365
GAGACGAA	-0.0289
GGCGTATA	0.148
ATCCACTA	-0.0731
ACGTATGG	0.441
AGTCCCTG	-0.259
CCGTAAGC	-0.0492
CAGTGACA	0.0692
AATCGTCT	0.0851
ACGTGCCA	0.396
CAGGGAGG	-0.23
AGATTGAT	-0.0863
GTGACACA	0.145
GGTAAGAC	-0.0543
CGTATGGC	0.348
AATAACGG	0.138

Sequence	PBM E-score
CCTCAGAG	-0.374
TGATAGAA	0.0834
AGTCGGAA	-0.0901
CAAGATTA	0.11
AGGAGCCA	-0.258
AGTCACAG	-0.0124
CACGTGTA	0.399
ACACTACG	0.368
TAATATTA	0.362
CGAGCACG	0.0337
CTGGTACA	-0.00751
CTCCAAGA	-0.189
CTCGTAGC	-0.0204
CCGCGTCC	-0.00078
AAGTCACT	0.144
CTGAAAGA	-0.0455
ACGTAGCC	0.388
ACCTACGG	-0.217
CCGTGTTA	-0.0886
CCTCGTCC	-0.209
ACGTGTCG	0.385
AAACCTTG	0.0199
GGTCACAA	-0.151
AAACGCAA	0.335
GCGTAAGA	0.378

Sequence	PBM E-score
CACTGTCG	-0.11
CCGTCAAG	-0.0482
ATTCTTGC	0.0625
CCGTAGGA	-0.29
CGTAATGA	0.461
GCGCGTTA	0.0431
GCGTACGC	0.269
CTGACGAA	0.373
ACAACCGG	-0.197
TAGTATAA	0.24
CTCAGCCC	-0.249
ATTTATAG	0.158
CGTGCTAC	0.208
CTCCCCAC	-0.00257
AAAGACGG	-0.111
AGGCAGTA	-0.129
ATTCAAGC	0.106
TAACGTCA	0.48
TACGTGAA	0.425
GGTCAGAC	-0.241
CGATGCAC	-0.0249
CACGCAAC	0.379
GCTGCGTA	0.308
ATGCGTCG	0.0928
AATATGAG	0.146

Sequence	PBM E-score
AGCTCTTA	0.0315
TCGTACGA	0.282
TAATGAAA	0.24
CGTAAGAC	0.4
AAATGACG	0.481
CCACGCAA	0.308
AGGCGTAA	0.206
CGTCATTA	0.487
CTGATGTC	0.173
ATGTGTGG	-0.144
CGTCAAAA	0.36
ACCCGAGC	-0.224
ATAATGGA	0.068
CCACGTAA	0.456
GCCTTCCA	-0.222
CTTCGTGA	0.186
CCTCACCC	-0.148
ACCGTCAA	0.00527
AGGTCCAT	0.0213
GACACGGA	-0.224
GTACGTGA	0.416
CGCTAAGA	0.0374
ATGACATG	0.357
AGATGACC	-0.0804
ATGACGAC	0.466

Sequence	PBM E-score
CGCGTCAC	0.41
CACGTCCA	0.254
GCCTGTCA	-0.157
ACGTCTCG	0.24
CTCCGTAA	0.0488
GACGTCAC	0.487
ACATCAAG	0.242
GGTACGAA	0.19
CGTGAGAA	0.117
ACGGTCTG	-0.0646
ACAACTAA	0.161
CTCATGAC	0.285
CCCCACGG	-0.22
AAAGATGG	-0.0167
AAGACCTG	-0.147
ATGCAGGC	-0.024
CGCTATGC	0.147
CTCTTTCA	-0.0826
CTTAGTTC	0.0167
ACGTGTCA	0.378
ACCTCCAA	-0.189
CTACGGAA	0.157
GTTCGTAA	0.355
CCGTTTTC	0.0601
TACGTTAA	0.413

Sequence	PBM E-score
CCGTACGA	0.0901
CCGTCTGC	-0.109
AAGCGTAG	-0.0528
ACACATAC	0.124
CTTAAAGA	0.00637
CCTCGTCG	-0.233
CCCGGTAA	-0.206
CCTACGCA	0.361
CTAGAAGA	0.0318
CCTGCGGC	-0.427
CATATGAC	0.404
ACGAGACT	0.0545
GATACGCA	0.351
CCAGAGAC	-0.251
CTGCGTAA	0.397
GCGTCAGC	0.209
AGCACGAA	0.169
ATCATGAG	0.211
CTCATTGA	-0.0333
